Records with an inconclusive call do not appear. The source made the active and inactive calls. Unless noted, the call rests on the fitted dose curve; in most records, active means well fitted curve in the direction sought with a large enough effect; inconclusive means small, poorly fitted or top-dose-only effect, or another doubt; inactive means no such curve, though single readings can be large; an effect the other way counts as inactive or inconclusive.
How the values were obtained:
[1] = Cell Viability - BJ (AID 421; calls by dose curve;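 further: potency means the concentration at half of the fitted maximal effect; cells exposed to compound for 40 hours at 37 °C before readout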); settings: BJ fibroblast viability, qHTS
Outline: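 Quantitative HTS: ATP depletion in BJ cells after 40 hr compound exposure in complete culture medium, detected with CellTiter-Glo; AC50 from standard Hill fits.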

[2] = Cell Viability - Jurkat (AID 426;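 active means dose-dependent loss of cell ATP signal giving a full or clear fitted curve, ranked by lower potency value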; further: potency means the concentration at half of the fitted maximal effect); settings: qHTS
Outline: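 Cells of the human T-cell leukemia line Jurkat (E6-1) are seeded at 5000 per well, treated with compound across a concentration range for 40 hours at 37 °C, then lysed with CellTiter-Glo; luminescence reports ATP.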

[3] = Cell Viability - Hek293 (AID 427;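 active means compounds whose dose-response curve shows a full or clear partial loss of cell viability, called from curve shape rather than a numeric limit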;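 further: potency means the concentration at half of the fitted maximal effect; cells exposed to compound for 40 hours at 37 °C before reading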); settings: qHTS
Outline: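 AC50 values derive from Hill-modelled concentration-response of ATP-based luminescence, normalized between DMSO-only and 100 uM tamoxifen controls. Cells were exposed in complete culture medium for 40 hr at 37 °C before detection.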

[4] = Cell Viability - HepG2 (AID 433; calls by dose curve;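 further: potency means the concentration at half of the fitted maximal effect; potency for ATP loss meaning cytotoxicity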); settings: qHTS
Outline: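 HepG2 cells, 1500 per well, treated 40 hr at 37 °C in complete medium; viability from intracellular ATP by CellTiter-Glo luminescence. Normalized to DMSO and 100 uM tamoxifen; AC50 from Hill fit of qHTS concentration-response.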

[5] = Cell Viability - MRC5 (AID 434; calls by dose curve;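 further: potency means the concentration at half of the fitted maximal effect; potency reflects cytotoxicity seen as loss of intracellular ATP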); settings: MRC5 lung fibroblast viability, qHTS
Outline: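 ATP luminescence read-out (CellTiter-Glo, 20 min RT) after 40 hr, 37 °C compound exposure of 1500 MRC5 cells/well. Data normalized to DMSO (basal) and 100 uM tamoxifen (100% inhibition); AC50 from standard Hill equation.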

[6] = Cell Viability - SK-N-SH (AID 435; calls by dose curve;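 further: potency means the concentration at half of the fitted maximal effect; compound exposure lasted 40 h at 37 °C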); settings: SK-N-SH neuroblastoma cell viability qHTS
Outline: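 SK-N-SH neuroblastoma cells (1500/well) treated 40 h at 37 °C in complete medium; viability read as cellular ATP by CellTiter-Glo luminescence. Normalized to DMSO and 100 uM tamoxifen; AC50 from Hill fits of qHTS concentration-response.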

[7] = Cell Viability - N2a (AID 540); settings: N2a mouse neuroblastoma cell viability; at 92.2 µM (top of the series);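 further: plate controls were DMSO alone for no effect and tamoxifen control for full effect; nearly all actives have a fitted effect of over 45% in size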
Outline: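 Cytotoxicity was scored as loss of cellular ATP in N2a cells, a mouse neuroblastoma line. Compounds are applied in a qHTS concentration series for 40 hr at 37 °C.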

[8] = Cell Viability - HUV-EC-C (AID 542); further: on the % scale 0 is the no-effect control and ±100 the full control effect; nearly all actives have a fitted effect of over 35% in size
Outline: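 Cells were seeded at 1000 per well and incubated 5 hr at 37 °C before compound addition. After 40 hr at 37 °C, CellTiter-Glo reagent was added for 20 min and luminescence read. AC50 values came from Hill-equation modelling.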

[9] = Cell Viability - SH-SY5Y (AID 544); settings: SH-SY5Y neuroblastoma cell viability; viability change, negative = cytotoxic: at 92.2 µM (top of the series);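 further: 0% = DMSO alone and -100% = 100 µM tamoxifen; nearly all actives have a fitted effect of over 55% in size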
Outline: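 Cells were plated at 1500 per well and allowed 5 hr at 37 °C. Compounds were added across a concentration range and incubated 40 hr at 37 °C. CellTiter-Glo was added for 20 min at room temperature before luminescence reading.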

[10] = Cell Viability - Renal Proximal Tubule (AID 545); settings: renal proximal tubule cells viability; at 91.7 µM (top of the series), primary cells of rat origin unless noted;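 further: 0% = DMSO only and -100% = 100 µM tamoxifen; nearly all actives have a fitted effect of over 40% in size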
Outline: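 Rat renal proximal tubule primary cells, 1000/well, exposed to compounds for 40 hr at 37 °C in complete medium; cellular ATP read by CellTiter-Glo luminescence. AC50 from concentration-response fitted with standard Hill equation.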

[11] = Cell Viability - Mesenchymal (AID 546);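 further: cells exposed to compound for 40 hours before reading; 0% = DMSO only and -100% = 100 µM tamoxifen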
Outline: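 Human renal mesenchymal cells (glomerulus-derived), 1000 cells/well, 5 hr 37 °C pre-incubation; compound 40 hr, 37 °C; CellTiter-Glo, 20 min RT; luminescence; AC50 via Hill equation.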

[12] = Cellular Toxicity (caspase-3) HepG2 (AID 654);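 further: cells exposed to compound for 16 hours before reading; 0% = DMSO alone and 100% = caspase signal from 100 µM tamoxifen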
Outline: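 Caspase 3/7 activation in HepG2 is measured as rising luminescence after a 16 hr treatment at 37 °C. Values are scaled between DMSO basal and 100 uM tamoxifen, and AC50 is fitted with the Hill equation.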

[13] = Cellular Toxicity (caspase-3) HUV-EC-C (AID 656);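 further: 0% = DMSO basal and 100% = 100 µM tamoxifen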
Outline: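 HUV-EC-C cells (1000/well) in complete medium, compound-treated 16 h at 37 °C; caspase-3/7 activity read by Caspase-Glo 3/7 luminescence. Normalized to DMSO (basal) and 100 uM tamoxifen (100%); AC50 from Hill-equation concentration-response fits.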

[14] = Cellular Toxicity (caspase-3) SHSY5Y (AID 657)
Outline: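 SH-SY5Y human neuroblastoma cells, 1500/well, exposed to compound for 16 hours at 37 °C in complete medium. Caspase-3/7 activity read by Caspase-Glo luminescence after 1 hr at room temperature, normalized to DMSO and 10 uM staurosporine; AC50 from Hill fit.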

[15] = Cellular Toxicity (caspase-3) BJ (AID 658)
Outline: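 qHTS, BJ fibroblasts, 1000 cells/well; 5 hr preincubation, 16 hr compound, 37 °C; Caspase-Glo 3/7 reagent, 1 hr RT; luminescence. DMSO = 0%, 10 uM staurosporine = 100%. Hill-equation AC50.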

[16] = Cellular Toxicity (caspase-3) MRC-5 (AID 659)
Outline: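 MRC-5 fibroblasts, 1500/well; 16 h cpd, 37 °C; Caspase-Glo 3/7, 1 h RT; lumi read. Norm: DMSO = 0%, 10 uM staurosporine = 100%. Hill-fit AC50 from qHTS conc-response.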

[17] = Cellular Toxicity (caspase-3) Mesangial (AID 660);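 further: cells exposed to compound for 16 h before the caspase read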
Outline: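 Seed cells derived from normal human renal glomeruli, incubate 5 h, add compounds across concentrations and incubate 16 h at 37 °C. Caspase 3/7 activation is then quantified by luciferase light, with AC50 derived by Hill modeling.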

[18] = Cellular Toxicity (caspase-3) SK-N-SH (AID 661)
Outline: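 Cells were seeded and incubated 5 hr at 37 °C, dosed with compound over a concentration range for 16 hr, then given Caspase-Glo 3/7 reagent for 1 hr at room temperature before luminescence reading.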

[19] = Cellular Toxicity (caspase-3) H-4-II-E (AID 663);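 further: cells exposed to compound for 16 hr before readout; 0% = DMSO basal and 100% = 100 µM tamoxifen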
Outline: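 H-4-II-E rat hepatoma, 1500 cells/well, 5 hr settle at 37 °C; compound 16 hr, 37 °C, complete medium; Caspase-Glo 3/7, 20 min RT; luminescence. DMSO = 0%, 100 uM tamoxifen = 100%; Hill-equation AC50.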

[20] = Cellular Toxicity (caspase-3) N2a (AID 665); settings: N2a cells, luminescence, normalized: DMSO 0%, 10 µM staurosporine 100%; at 92.2 µM (top of the series);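 further: compound exposure lasted 16 h at 37 °C before readout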
Outline: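 Caspase-3/7 activation, measured as increased luminescence from aminoluciferin release, is quantified in mouse N2a cells exposed to compounds for 16 h. Values are normalized to DMSO and 10 uM staurosporine, with AC50 derived by Hill modelling.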

[21] = Cellular Toxicity (caspase-3) NIH 3T3 (AID 666);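 further: caspase signal read after 16 h compound exposure; 0% = DMSO basal and 100% = 100 µM tamoxifen stimulation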
Outline: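 Cells were plated at 1000 per well and incubated 5 hr at 37°C, then compound was added for 16 hr. Caspase-Glo 3/7 reagent followed for 20 min at room temperature before luminescence was read.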

[22] = Cellular Toxicity (caspase-3) Renal Proximal Tubule (AID 667); settings: renal proximal tubule cells; at 91.7 µM (top of the series), primary cells freshly taken from rat, solvent-only wells 0%, staurosporine 100% unless noted;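 further: cells exposed to compound for 16 hours at 37 °C before detection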
Outline: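 Freshly isolated primary rat kidney proximal tubule cells, 1000/well, treated 16 hr at 37 °C, then Caspase-Glo 3/7 luminescence after 1 hr. Normalized to DMSO and 10 uM staurosporine; AC50 from Hill fit.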

[23] = molecular target: Cytochrome P450 3A4 (Homo sapiens) (UniProt P08684); test: qHTS Assay for Inhibitors and Substrates of Cytochrome P450 3A4 (AID 884); further: on the % scale 0 is the no-effect control and ±100 the full control effect; nearly all actives have a fitted effect of over 50% in size
Sequence of Cytochrome P450 3A4 (Homo sapiens) (P08684 whole entry, looked up): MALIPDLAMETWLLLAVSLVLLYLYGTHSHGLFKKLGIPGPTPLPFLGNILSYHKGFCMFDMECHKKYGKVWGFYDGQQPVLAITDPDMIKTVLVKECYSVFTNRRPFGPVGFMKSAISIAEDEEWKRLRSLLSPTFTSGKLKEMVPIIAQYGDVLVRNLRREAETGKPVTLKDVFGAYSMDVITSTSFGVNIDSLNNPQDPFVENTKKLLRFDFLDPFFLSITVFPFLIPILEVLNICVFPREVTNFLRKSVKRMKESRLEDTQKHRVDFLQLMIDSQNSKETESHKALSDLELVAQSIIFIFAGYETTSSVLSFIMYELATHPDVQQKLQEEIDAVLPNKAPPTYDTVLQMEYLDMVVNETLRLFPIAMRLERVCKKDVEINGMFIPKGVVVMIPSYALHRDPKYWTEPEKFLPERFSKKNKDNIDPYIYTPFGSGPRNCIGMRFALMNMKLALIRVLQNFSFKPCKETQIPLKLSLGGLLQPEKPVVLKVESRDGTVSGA
Outline: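 Luminescent readout of luciferin produced by CYP3A4 (20 nM) dealkylation of Luciferin-PPXE, 25 uM (its KM). NADPH-driven reaction ran 60 min at RT after 10 min compound preincubation; data scaled to 57 uM ketoconazole as 100% inhibition.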

CCCOC(=O)c1ccccc1C(=O)OCCC
inactive: Potency [1] > 92 µM | Potency [2] > 92 µM | Potency [3] > 92 µM | Potency [4] > 92 µM | Potency [5] > 92 µM | Potency [6] > 92 µM | activity change, negative = cytotoxicity [7] -15% | Potency [8] | Potency [9] | activity change, negative = cytotoxicity [10] -1.75% | outcome [11] | outcome [12] | outcome [13] | outcome [14] | outcome [15] | outcome [16] | outcome [17] | outcome [18] | outcome [19] | caspase-3 activation [20] 2.99% | outcome [21] | caspase-3 activation [22] 0.709% | Potency [23]

— PubChem BioAssay (NCATS)
